Data from ChEMBL document CHEMBL1157539, “Thousands of chemical starting points for antimalarial lead identification” (Nature, 2010).

How the values were obtained:
Type in all cases: functional
[1] = tested on: Plasmodium falciparum; experiment: GSK_TCMDC: Inhibition of Plasmodium falciparum 3D7 in whole red blood cells, using parasite LDH activity as an index of growth. Test compounds present at 2uM
[2] = tested on: Plasmodium falciparum; experiment: GSK_TCMDC: Inhibition of Plasmodium falciparum Dd2 in whole red blood cells, using parasite LDH activity as an index of growth. Test compounds present at 2uM
[3] = tested on: HepG2; experiment: GSK_TCMDC: Percent inhibition of human HepG2 cell line. Test compounds present at 10uM.

Compound	Inhibition [1] [%]	Inhibition [2] [%]	Inhibition [3] [%]
O=C(O)C(F)(F)F.c1ccc(CN2CCC(NCc3ccccc3-c3ccc(CNC4CCCC4)cc3)CC2)cc1	100	33	38
Clc1ccc(Nc2nc3ccc(Cl)cc3nc2Nc2ccc(Cl)cc2)cc1	99	99	79
O=c1nc(C=Cc2ccc(Br)cc2)oc2ccccc12	97	66	0
Br.Clc1ccc(-c2nc(-c3ccncc3)c[nH]2)cc1Cl	96	63	1
Cc1cccc(C)c1OC(=O)CSc1nnc(-c2ccccc2O)o1	97	0	11
CCCCCCCc1c(C)nc2cccc(OC)c2c1O	95	47	43
Cl.N=C1C=C(N)C(=O)c2ccccc21	81	85	99
CCNC(=O)Nc1cccc(-c2cccc(-c3nc4cccc(C)c4[nH]3)c2)c1	85	31	7
CCN(CC)S(=O)(=O)c1ccc(Cl)c(C(=O)Nc2ccc3nc(C)sc3c2)c1	96	94	9
Cc1cccc(Cn2nc(-c3ccccc3)c(N3CCCCC3)cc2=O)c1	98	0	29
COc1cc(OC)c(NC(=O)Nc2ccnc3ccccc23)cc1Cl	97	9	19
O=C(NCCN1CCOCC1)c1ccc(CNC(=O)c2ccc(O)c(-c3ccc(Cl)c(Cl)c3)c2)cc1	87	55	3
